{"source": "PubChem BioAssay AID504329", "about": "(Southern Research Specialized Biocontainment Screening …, 2011)", "note": "The whole screen tested about 340,000 compounds, of which about 1,000 (0.29%) were called active. Only a sample is shown. Potency and affinity values are given separately. Unmarked numbers belong to inactive results. Cut-off read from the data, not from the text of the source: inconclusive = inhibition above about 27% without an active follow-up result; inactive = below that.", "data": [{"experiment": "NS1A inhibition, H1N1 influenza, cell based functional assay (AID 504329)", "conditions": "percent inhibition, at 12.5 µM, hits give high values", "units": {"inhibition": "%"}, "values": [{"smiles": "Nc1nnc(SCC(=O)NCCNC(=O)CSc2nnc(N)s2)s1", "inhibition": -11.3}, {"smiles": "Cc1noc(-c2ccc(Cl)cc2)c1C(=O)O/N=C(\\N)c1ccc(C(C)(C)C)cc1", "inhibition": 12.5}, {"smiles": "O=C(CN1CCCCC1)N=Nc1c(O)[nH]c2ccccc12", "inhibition": -8.88}, {"smiles": "Cc1ccc(-c2nnc(N3CCCCC3)c3ccccc23)cc1S(=O)(=O)N(C)C", "inhibition": -3.68}, {"smiles": "CS(=O)(=O)Oc1ccc2c(c1)O/C(=C\\c1cccc([N+](=O)[O-])c1)C2=O", "inhibition": 7.03}, {"smiles": "CS(=O)(=O)c1ccc(S(=O)CC(=O)OCc2ccccc2)c([N+](=O)[O-])c1", "note": "(stereo not drawn)", "inhibition": 11.4}, {"smiles": "COc1ccccc1OCCOC(=O)Nc1ccccc1", "inhibition": -11.2}, {"smiles": "O=C1/C(=C\\c2ccc(O)c(O)c2)C(c2ccccc2)=NN1c1ccccc1", "inhibition": 23.5}, {"smiles": "COc1cc(/C=C2/C(=O)N(c3ccc(C(=O)O)cc3)N=C2C)cc(OC)c1O", "inhibition": 13.2}, {"smiles": "COc1cc(/C=C2\\C(=O)N(c3ccc(NC(C)=O)cc3)N=C2c2ccccc2)ccc1O", "inhibition": 12.5}, {"smiles": "COc1cc(/C=C2/C(=O)N(c3ccc(Br)cc3)N=C2C)cc(OC)c1OC", "inhibition": 3.78}, {"smiles": "CCOC(=O)C1CCC(CN(Cc2ccccc2)S(=O)(=O)c2ccc([N+](=O)[O-])cc2)CC1", "note": "(stereo not drawn)", "inhibition": 6.67}, {"smiles": "CCOC(=O)c1ccc(COc2ccc(C(C)C)cc2)o1", "inhibition": -6.49}, {"smiles": "COc1ccccc1C=NN1C(=O)CSC1=S", "inhibition": 1.86}, {"smiles": "CCOc1cccc(/C=N/N=C/c2cccc(OCC)c2O)c1O", "inhibition": -10.6}, {"smiles": "O=C1CSC(=S)N1N=Cc1cccc2ccccc12", "inhibition": 13.2}, {"smiles": "CCOc1cccc(/C=N/N2C(C)CCCC2C)c1O", "note": "(stereo not drawn)", "inhibition": -10.1}, {"smiles": "O=C1CSC(=S)N1/N=C/c1ccc(O)c(O)c1O", "inhibition": -1.09}, {"smiles": "Cc1ccccc1/C=N/N1C(=O)CSC1=S", "inhibition": -0.54}, {"smiles": "CC(=O)O[C@H]1[C@H](O)[C@H](Oc2c(O)c(C)c3c4c2[C@@H](C)CC[C@@H]4[C@@H](C)C[C@H]3C=C(C)C)O[C@@H](C)[C@H]1O", "inhibition": 4.02}, {"smiles": "COc1ccc(-c2nc3ccccc3c(=O)n2CC(C)C)cc1", "inhibition": -17.7}, {"smiles": "CCN1C(=NCCCOC(C)C)N[C@@H](CCc2ccccc2)[C@H](C(=O)NCCCOC(C)C)[C@H]1C", "inhibition": 7.63}, {"smiles": "COc1ccc(OC)c(C(=O)N(C)C2CCCN(Cc3ccccc3F)C2)c1", "note": "(stereo not drawn)", "inhibition": 2.52}, {"smiles": "COC(=O)C1=C(c2c(C)noc2C)C[C@@H]2CC[C@H]1N2C(=O)NCCCOC(C)C", "inhibition": -1.03}, {"smiles": "COC(=O)C1CCN(C(=O)/C=C/c2ccc(OC)cc2)CC1", "inhibition": 1.45}, {"smiles": "CCOc1ccccc1OCCCC(=O)ON=C(N)c1ccccc1", "inhibition": -17.2}, {"smiles": "COc1ccc(-c2c(NC(=O)c3ccco3)oc3ccccc3c2=O)cc1OC", "inhibition": 9.22}, {"smiles": "CCOc1ccccc1C(=S)NC1CCCCC1", "inhibition": -0.78}, {"smiles": "CCOc1ccccc1OCCNC1CCCC1", "inhibition": -3.47}, {"smiles": "CC(C)C[C@@H]1CN=C(N)N1C[C@@H]1CCCN1C[C@@H](C(C)C)N1C[C@@H](Cc2ccccc2)N(CCCC2CCCC2)C1=N", "inhibition": 0.6}, {"smiles": "CCOc1ccc(S(=O)(=O)Nc2ccc(C(=O)NCC(C)(C)N3CCOCC3)cc2)cc1", "inhibition": -9.51}, {"smiles": "O=C(O)c1cc(S(=O)(=O)Nc2ccccc2C(=O)O)ccc1O", "inhibition": -2.33}, {"smiles": "O=C(O)c1cc(S(=O)(=O)O)ccc1O", "inhibition": -4.88}, {"smiles": "O=C(NNC(=O)c1cc(-c2cccc(Br)c2)nc2ccccc12)c1csc(N2CCOCC2)n1", "inhibition": -7.9}, {"smiles": "COc1cc(/C=N/NC(=O)c2ccc(C)nc2)cc([N+](=O)[O-])c1O", "inhibition": -21.2}, {"smiles": "O=C(N/N=C/c1cc2c(cc1Cl)OCO2)c1ccncc1", "inhibition": -1.41}, {"smiles": "COc1cc([N+](=O)[O-])cc(/C=N/NC(=O)c2ccc(NC(=O)c3ccc(C)cc3)cc2)c1O", "inhibition": -0.59}, {"smiles": "COc1cc([N+](=O)[O-])cc(/C=N/NC(=O)c2cccnc2)c1O", "inhibition": -13.7}, {"smiles": "Cc1cc(C)nc(N/N=C/c2cc(Br)ccc2O)n1", "inhibition": 8.15}, {"smiles": "COc1cc([N+](=O)[O-])cc(/C=N/NC(=O)c2cncc(Br)c2)c1O", "inhibition": -13.3}, {"smiles": "Oc1ccc(Br)cc1/C=N/Nc1ncc(-c2ccccc2)cn1", "inhibition": -1.12}, {"smiles": "O=C(N/N=C/c1ccncc1)c1ccncc1", "inhibition": 0.03}, {"smiles": "Cc1ccc([N+](=O)[O-])cc1S(=O)(=O)Nc1ccc(OCC(=O)N2CCOCC2)cc1", "inhibition": -6.07}, {"smiles": "COC(=O)c1ccccc1S(=O)(=O)NC(=O)c1ccccc1", "inhibition": -2.87}, {"smiles": "CCOC(=O)C1CCN(CCC(=O)Nc2ccc(Br)cc2)CC1", "inhibition": -10.6}, {"smiles": "CC(Sc1nnc2ccccn12)C(N)=O", "note": "(stereo not drawn)", "inhibition": 7.97}, {"smiles": "Cc1ccc(S(=O)(=O)Nc2ccccc2C(=O)N2CCCCC2)cc1", "inhibition": -16.7}, {"smiles": "COc1ccc(C(=O)Nc2cccc(C)n2)cc1S(=O)(=O)N1CCCc2ccccc21", "inhibition": 8.43}, {"smiles": "CC(C)(C)OC(=O)N1C[C@H](O)C[C@H]1C(=O)OCC(=O)c1ccc([N+](=O)[O-])cc1", "inhibition": 9.24}, {"smiles": "CN(CC(=O)Nc1ccc(Cl)c(S(=O)(=O)N2CCOCC2)c1)C(=O)c1cccs1", "inhibition": -3.85}, {"smiles": "Cc1cnc(C)c(N2CCN(Cc3cn(C)nc3-c3cccc(Cl)c3)CC2)n1", "inhibition": -9.06}, {"smiles": "COC(=O)C(C(=O)OC)[C@@H]1C=C[C@H](C[N+](=O)[O-])N(C(C)=O)C1", "inhibition": -12.3}, {"smiles": "CCCOc1ccc(CNC(=O)C2CCN(c3nnc(N4CCCC4=O)s3)CC2)cc1", "inhibition": -2.57}, {"smiles": "Cc1ccccc1NC(=O)c1c(Cl)nc(C)c(Cl)c1C", "inhibition": -3.05}, {"smiles": "O=C(NCc1ccncc1)C1CCC(=O)N(CCc2ccc(Cl)cc2)C1", "note": "(stereo not drawn)", "inhibition": -3.67}, {"smiles": "O=C(NCC1CCCO1)C(=O)N/N=C/c1ccc(O)c(Cl)c1", "note": "(stereo not drawn)", "inhibition": 11.2}, {"smiles": "O=C(N/N=C/c1cc([N+](=O)[O-])ccc1O)c1ccncc1", "inhibition": -34.5}, {"smiles": "O=C(NCC1CCCO1)C(=O)N/N=C/c1cccc(Cl)c1", "note": "(stereo not drawn)", "inhibition": 1.01}, {"smiles": "COc1ccc(Br)cc1/C=N/NC(=O)C(c1ccncc1)N1CCOCC1", "note": "(stereo not drawn)", "inhibition": 2.7}, {"smiles": "Cc1ccc(C(=O)N/N=C\\c2cc3c(cc2Br)OCO3)cn1", "inhibition": -7.88}, {"smiles": "O=C(CNC(=O)c1ccncc1)N/N=C/c1cc(Br)ccc1O", "inhibition": 2.02}, {"smiles": "Cc1ccc(/C=N/NC(=O)C(c2ccncc2)N2CCOCC2)cc1", "note": "(stereo not drawn)", "inhibition": 3.83}, {"smiles": "COc1ccc(C(=O)N/N=C/c2cc(Br)ccc2O)cc1OC", "inhibition": -6.16}, {"smiles": "COC(=O)c1ccc(N2CCN(C)CC2)c(NC(=O)COc2cccc(C)c2)c1", "inhibition": 8.25}, {"smiles": "CC12CCC(=O)N1C(C(=O)Nc1ccccc1N1CCOCC1)CS2", "note": "(stereo not drawn)", "inhibition": 1.95}, {"smiles": "O=C(CCCC(=O)Nc1ccc(Br)cc1)N/N=C/c1ccccc1", "inhibition": -7.56}, {"smiles": "CNC(=S)NN=C(C)CCCC(C)=NNC(=S)NC", "inhibition": -24.1}, {"smiles": "O=C1c2cccc([N+](=O)[O-])c2C(=O)N1C1CCCCC1", "inhibition": -11.8}, {"smiles": "CN1CCN(C(=O)CNC(=O)C23CC4CC(CC(C4)C2)C3)CC1", "inhibition": -0.78}, {"smiles": "O=C(N/N=C/c1cc(Cl)ccc1O)c1ccc(Br)cc1", "inhibition": -2.86}, {"smiles": "O=C(N/N=C/c1cccnc1)c1cccc(Cl)c1", "inhibition": -19.1}, {"smiles": "O=C(N/N=C/c1ccc(Cl)cc1Cl)c1ccncc1", "inhibition": -7.47}, {"smiles": "O=C(N/N=C/c1coc2ccc(Cl)cc2c1=O)c1ccncc1", "inhibition": 2.11}, {"smiles": "COc1ccc(/C=C(\\NC(=O)c2ccco2)C(=O)N2CCOCC2)cc1", "inhibition": 10.3}, {"smiles": "CCN(CC)Cc1cc(C(C)(C)C)cc(N2CCOCC2)c1O", "inhibition": 3.29}, {"smiles": "CCc1cc(=O)[nH]c(SCCc2ccccc2)n1", "inhibition": 1.92}, {"smiles": "O=C(NC1CCCC1)C1CCCN1C(=O)Nc1ccccc1", "note": "(stereo not drawn)", "inhibition": 7.61}, {"smiles": "CCOc1cccc(-c2c(C(=O)N/N=C(\\C)c3ccncc3)nnn2-c2nonc2N)c1", "inhibition": 0.12}, {"smiles": "CCOc1cccc(-c2c(C(=O)N/N=C(\\C)c3cccnc3)nnn2-c2nonc2N)c1", "inhibition": -0.26}, {"smiles": "N=C1c2ccccc2CN1NC(=O)c1ccc(Br)o1", "inhibition": -1.62}, {"smiles": "O=[N+]([O-])c1cccc(Nc2c([N+](=O)[O-])ccc3nonc23)c1", "inhibition": 11.8}, {"smiles": "Cc1ccc(Nc2c([N+](=O)[O-])ccc3nonc23)c(C)c1", "inhibition": 24.2}, {"smiles": "COc1ccccc1CNC(=O)CSC1=NCCS1", "inhibition": -11.3}, {"smiles": "CSc1ccccc1OCc1cc(C(=O)NCCN2CCCC(O)C2)no1", "note": "(stereo not drawn)", "inhibition": 14.2}, {"smiles": "CC(NC(=O)COC(=O)C12CC3CC(CC(Br)(C3)C1)C2)c1ccccc1", "note": "(stereo not drawn)", "inhibition": 4.11}, {"smiles": "O=C(NN=Cc1c(O)ccc2ccccc12)c1ccc2c(c1)OCO2", "inhibition": 3.47}, {"smiles": "O=C(N/N=C\\c1c(O)ccc2ccccc12)c1ccc(O)cc1", "inhibition": 3.55}, {"smiles": "O=C(N/N=C\\c1c(O)ccc2ccccc12)c1cncc(Br)c1", "inhibition": -2.66}, {"smiles": "O=C(N/N=C/c1c(O)ccc2ccccc12)c1cccc(C(F)(F)F)c1", "inhibition": 5.26}, {"smiles": "CCOc1ccc2ccccc2c1/C=N/NC(=O)c1ccncc1", "inhibition": -4.1}, {"smiles": "Cc1ccc(C(=O)N/N=C/c2c(O)ccc3ccccc23)cn1", "inhibition": -7.55}, {"smiles": "O=C(N/N=C/c1cccc2ccccc12)c1cccnc1", "inhibition": -1.84}, {"smiles": "O=C(N/N=C/c1c(O)ccc2ccccc12)c1ccc(Br)o1", "inhibition": -3.25}]}]}
